Where “and” joins values, the source holds several entries; their conditions need not be identical. Equal entries are not always repeated. Calls of active or inactive are those of the source.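 Rule for the calls, unless noted: active = compounds whose cell count with miR-34 switched on is under 0.7 times the count with it off; inactive = the rest.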
Key:
[1] = sensitizers of A549 cells to miR-34 induction, primary screen, imaging, A549 dox-inducible miR-34, nuclei and caspase counts (AID 1347080); conditions: A549 miR-34 inducible, Hoechst nuclei count, 48 h
[2] = survival rescue of mitochondrial mutant cells in low glucose, primary screen, MELAS cybrids, Rieske KO mouse fibroblasts, CellTiter-Glo (AID 1508586;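 active = mean z-score across replicates of 1.96 or higher in either the MELAS or the Rieske mutant cell line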;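 note: z relative to plate mean and SD of compound and empty wells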)
[3] = stronger effect = lower value, cell number ratio, induced over uninduced
[4] = measured here: relative caspase fold change +Dox/-Dox
[5] = measured here: total cells with miR-34 induction, stronger effect = lower value
[6] = measured here: total cells without miR-34 induction
[7] = MELAS cybrid survival, CellTiter-Glo 48 h, stronger effect = higher value
[8] = Rieske KO mouse fibroblast survival, CellTiter-Glo 72 h
Note: test concentration not given here.

Compound | fold change [1, 3] | fold change [1, 4] | cell count [1, 5] | cell count [1, 6] | z-score [2, 7] | z-score [2, 8]
COc1ccc(C2CC(=O)c3c(O)cc(O)cc3O2)cc1O (stereo not given) | 0.926 (inactive) | 0.807 | 9010 | 9730 | -0.233 (inactive) | 0.0902
Cc1ccc(C(=O)N(CCCN)C(c2oc3cc(Cl)ccc3c(=O)c2Cc2ccccc2)C(C)C)cc1 (stereo not given) | 0.942 (inactive) | 0.732 | 1220 | 1290 | 2.62 (active) | 0.0146
CON=C(C(=O)N[C@@H]1C(=O)N2C(C(=O)O)=C(CSC(=O)c3ccco3)CS[C@H]12)c1csc(N)n1 | 0.943 (inactive) | 1.19 | 9660 | 10200 | -0.295 (inactive) | 0.108
COC1=C2CC(C)CC(OC)C(O)C(C)C=C(C)C(OC(N)=O)C(OC)C=CC=C(C)C(=O)NC(=CC1=O)C2=O (stereo not given) | 0.91 (inactive) | 1.01 | 3230 | 3550 | 2.85 (active) | -2.42
[K+] | 0.939 (inactive) | 0.429 | 7790 | 8290 | 0.0668 (inactive) | 0.0929
CN1CCCC1Cc1c[nH]c2ccc(CCS(=O)(=O)c3ccccc3)cc12 (stereo not given) | 0.975 (inactive) | 1.13 | 9340 | 9580 | -0.473 (inactive) | -0.595
O=C1CC(=O)c2c(Cl)c(Cl)c(Cl)c(Cl)c21 | 1.01 (inactive) | 0.472 | 8430 | 8350 | -0.354 (inactive) | -0.295
CC(C)(C)c1ccc(-c2nc3ccccc3[nH]2)cc1 | 0.982 (inactive) | 0.555 | 8150 | 8300 | -0.625 (inactive) | -3.26
CC1=C(CC(=O)O)c2cc(F)ccc2C1=Cc1ccc(S(C)=O)cc1 (stereo not given) | 0.878 (inactive) | 0.667 | 7920 | 9010 | -0.193 (inactive) | 0.691
Cc1ccc(-c2c(-c3nn(C)c4ncnc(N5CCC(N6CCCCC6)C5)c34)cnn2C)cc1 (stereo not given) | 0.989 (inactive) | 0.458 | 8040 | 8120 | -0.254 (inactive) | -0.0628
CC1(C)S[C@H]2C(NC(=O)C(N)c3ccc(O)cc3)C(=O)N2C1C(=O)O (stereo not given in full) | 1.01 (inactive) | 0.573 | 8190 | 8150 | -0.00212 (inactive) | -0.0136
COC(=O)C(CCCN=C(N)N)NS(=O)(=O)c1ccc(C)cc1 (stereo not given) | 0.92 (inactive) | 0.589 | 8520 | 9260 | -0.296 (inactive) | 0.752
Cc1cncc(CN2CCC(=C3c4ccc(Cl)cc4CCc4cccnc43)CC2)c1 | 1.04 (inactive) | 0.52 | 6230 | 6000 | -0.369 (inactive) | -0.161
O=C(NCc1ccc(Oc2ccccc2)cc1)c1nc(-c2cc(Br)c(O)c(Br)c2)no1 | 0.903 (inactive) | 0.842 | 7380 | 8170 | -0.2 (inactive) | -0.275
CN1CCCN(C(=O)c2cccc(-c3ccc(C=C4C(=O)Nc5ccc(Cl)cc54)o3)c2)CC1 | 0.79 (inactive) | 4.28 | 2420 | 3060 | 0.13 (inactive) | -0.12
Cc1[nH]c2ccccc2c1CCNC(=O)c1cccs1 | 0.913 (inactive) | 0.438 | 7830 | 8570 | -0.422 (inactive) | 0.75
O=C(NS(=O)(=O)c1ccc(Br)s1)c1ccc(Cl)cc1Cl | 0.902 (inactive) | 0.488 | 7360 | 8160 | -0.252 (inactive) | -0.754
Cc1[nH]nc2ccc(-c3cncc(OCC(N)Cc4ccccc4)c3)cc12 (stereo not given) | 1.1 (inactive) | 0.572 | 1470 | 1330 | 1.05 (inactive) | -3.52
COCCCOc1cc(CC(CC(N)C(O)CC(C(=O)NCC(C)(C)C(N)=O)C(C)C)C(C)C)ccc1OC (stereo not given) | 0.942 (inactive) | 0.734 | 7600 | 8060 | 0.18 (inactive) | -0.179
CCC(=C(CC)c1ccc(O)cc1)c1ccc(O)cc1 | 0.852 (inactive) | 1.22 | 7280 | 8550 | -0.347 (inactive) | 0.452
CCC1=CC2CN(C1)Cc1c([nH]c3ccccc13)[C@@](C(=O)OC)(c1cc3c(cc1OC)N(C)[C@@H]1[C@@]34CCN3CC=C[C@@](CC)(C(OC(C)=O)[C@]1(O)C(=O)OC)[C@@H]34)C2 (stereo not given in full) | 1.11 (inactive) | 0.608 | 1810 | 1620 | 2.06 (active) | -0.337
COc1cc2c(cc1-c1c(C)noc1C)ncc1[nH]c(=O)n(C(C)c3ccccn3)c12 (stereo not given) | 0.947 (inactive) | 0.831 | 7600 | 8030 | 0.365 (inactive) | -1.83
COc1c(C)c2c(c(O)c1CC=C(C)CCC(=O)OCCN1CCOCC1)C(=O)OC2 | 0.917 (inactive) | 1.06 | 1830 | 1990 | 0.827 (inactive) | -0.579

Compound | fold change [1, 3] | fold change [1, 4] | cell count [1, 5] | cell count [1, 6] | z-score [2, 7] | z-score [2, 8]
O=C(O)C1OC(Oc2cc3oc(-c4ccccc4)cc(=O)c3c(O)c2O)C(O)C(O)C1O (stereo not given) | 0.916 (inactive) | 1.12 | 7800 | 8520 | -0.174 (inactive) | 0.279
COc1cc(CCC(C)=O)ccc1O | 0.964 (inactive) | 0.351 | 7540 | 7830 | -0.174 (inactive) | -0.0455
NC(=O)c1cnc(NC2CCCCC2N)nc1Nc1cccc(-n2nccn2)c1 (stereo not given) | 0.82 (inactive) | 0.778 | 1580 | 1920 | -0.344 (inactive) | -1.57
CCCCC(F)(F)C(=O)CCC1C(O)CC(=O)C1CCCCCCC(=O)O (stereo not given) | 0.926 (inactive) | 0.726 | 8100 | 8740 | 0.0399 (inactive) | -0.0235
CC1C[C@H]2[C@@H]3CCC4=CC(=O)C=C[C@]4(C)[C@]3(F)C(O)C[C@]2(C)[C@]1(O)C(=O)CO (stereo not given in full) | 0.886 (inactive) and 0.91 (inactive) | 0.577 and 0.802 | 5440 and 5070 | 6140 and 5570 | -0.338 (inactive) and -0.534 (inactive) | 0.031 and -0.0341
Cn1cc(C=CC(=O)c2cccc(F)c2)cc1C=CC(=O)NO | 0.9 (inactive) | 1.19 | 7610 | 8450 | -0.416 (inactive) | 0.68
COc1ccnc2[nH]cc(C(=O)C(=O)N3CCN(C(=O)c4ccccc4)CC3C)c12 (stereo not given) | 0.955 (inactive) | 0.698 | 9920 | 10400 | -0.419 (inactive) | 0.811
CN1CC[C@H](c2c(O)cc(O)c3c(=O)cc(-c4ccccc4Cl)oc23)C(O)C1 (stereo not given in full) | 0.938 (inactive) | 1.82 | 1600 | 1700 | 3.42 (active) | -0.841
O=c1ncccn1C1OC(CO)C(O)C1O (stereo not given) | 0.912 (inactive) | 0.461 | 8580 | 9410 | -0.447 (inactive) | -1.06
C=C1CCC(O)CC1=CC=C1CCC[C@]2(C)C(C(C)C=CC(C)C(C)C)CC[C@@H]12 (stereo not given in full) | 0.949 (inactive) | 0.581 | 7890 | 8320 | -0.149 (inactive) | -0.174
CNC(C)C(=O)NC(C(=O)N1CCCC1C(=O)Nc1snnc1-c1ccccc1)C1CCCCC1 (stereo not given) | 0.982 (inactive) | 0.55 | 8360 | 8510 | -0.276 (inactive) | -0.145
Nc1nccc2c1ncn2C1C=C(CO)C(O)C1O (stereo not given) | 0.968 (inactive) | 0.366 | 4640 | 4800 | -0.724 (inactive) | -1.41
CC1(C)S[C@H]2C(NC(=O)C(NC(=O)N3CCN(S(C)(=O)=O)C3=O)c3ccccc3)C(=O)N2C1C(=O)O (stereo not given in full) | 0.882 (inactive) | 0.658 | 7720 | 8750 | -0.292 (inactive) | -0.225
CCC(=O)O[C@@]1(C(=O)SCF)C(C)C[C@H]2[C@@H]3CC(F)C4=CC(=O)C=C[C@]4(C)[C@]3(F)C(O)C[C@@]21C (stereo not given in full) | 0.849 (inactive) | 1.14 | 4990 | 5880 | -0.525 (inactive) | -0.481
CC1(C)C(O[C@H]2OC(C(=O)O)C(O)C(O)C2O[C@@H]2OC(C(=O)O)C(O)C(O)C2O)CC[C@@]2(C)[C@H]3C(=O)C=C4[C@@H]5C[C@@](C)(C(=O)O)CC[C@]5(C)CC[C@@]4(C)[C@]3(C)CC[C@@H]12 (stereo not given in full) | 0.946 (inactive) | 0.91 | 7600 | 8030 | -0.278 (inactive) | -0.114
CC1C(NC(=O)C(=NOC(C)(C)C(=O)O)c2csc(N)n2)C(=O)N1S(=O)(=O)O (stereo not given) | 0.929 (inactive) | 0.823 | 7110 | 7650 | -0.398 (inactive) | 0.579
CC(C)CC(NC(=O)C(Cc1ccccc1)NC(=O)c1cnccn1)B(O)O (stereo not given) | 0.948 (inactive) | 0.953 | 1020 | 1080 | -0.496 (inactive) | -2.5
CC1CC[C@]2(C(=O)O)CC[C@]3(C)C(=CC[C@H]4[C@@]5(C)CC(O)C(O)[C@@](C)(CO)[C@@H]5CC[C@]43C)[C@H]2C1C (stereo not given in full) | 0.88 (inactive) | 0.855 | 8330 | 9460 | -0.312 (inactive) | 0.68
O=C(O)c1ccc(C=C2SC(=S)N(c3cccc(C(F)(F)F)c3)C2=O)cc1 | 0.824 (inactive) | 0.518 | 6780 | 8220 | -0.207 (inactive) | -3.49
CC(C)(C)NC(=O)C1CC[C@H]2[C@@H]3CC[C@H]4NC(=O)C=C[C@]4(C)[C@@H]3CC[C@]12C (stereo not given in full) | 1.03 (inactive) | 1.3 | 8400 | 8170 | -0.417 (inactive) | 0.72
Cn1cc(-c2[nH]c3cc(NC(=O)C(N)C4CCCCC4)cc4c3c2C=NNC4=O)cn1 (stereo not given) | 0.983 (inactive) | 1.09 | 2060 | 2100 | 0.356 (inactive) | -0.0626
Nc1ncn(C2CC(O)C(CO)O2)c(=O)n1 (stereo not given) | 0.936 (inactive) | 0.727 | 7530 | 8050 | -0.461 (inactive) | 0.644

Source: PubChem BioAssay
